Our source for the growth values is PubChem BioAssay (NCI).

Assay in all cases: NCI-60 one-dose screen, 48 h (100 = growth as untreated, 0 = no growth, -100 = all killed)
What all share (details): 10 µM unless noted

Assay [1] relates to RPMI-8226 leukemia.
Assay [2] relates to OVCAR-8 ovarian.
Assay [3] concerns OVCAR-5 ovarian.
Assay [4] deals with SK-OV-3 ovarian.
In assay [5] the test system is IGROV1 ovarian.
The subject of assay [6] is OVCAR-3 ovarian.
Assay [7] deals with HS 578T breast.
Assay [8] concerns NCI/ADR-RES ovarian.
Assay [9] has as its system OVCAR-4 ovarian.

Where “and” joins values, the source holds several entries; their conditions need not be identical. Equal entries are not always repeated. About 83,000 compounds went through this panel and 20% of them were active in at least one assay; those are over-represented in the sample as a whole.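 The endpoint reported here, percent growth, reads 100 for growth as untreated, 0 for no net growth and -100 for all cells dead.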 A number with no mark means an inactive call. Calls of active or inactive are those of the source. Rule for the calls: active = growth percent below 10; inactive = the rest.

Consider `N=C(N=C(N)N)N1CCOCC1`, for which the growth in [1] was 113% and 107%; in [2] it was 105% and 106%; in assay [3] it was 99.3%; in assay [4] it was 101% and 104%; in [5], 100% and 109%; in assay [6] it was 114% and 107%. Also, the growth in assay [7] is 105% and 100%; in [8], 105% and 98.8%.
For `Oc1ccc(O)c(-c2ccccc2)c1`, the growth in [1] is 42%; in [2] it was 62.9%; in assay [9] it was 53.8%; in [4], 83.3%; in assay [5] it was 47%; in [6], 20.5%. In addition, the growth is 76.5% in assay [7] and 50.6% in assay [8].
Regarding `COc1ccc(/C=N/NC(N)=S)cc1`, the growth in assay [1] was 88.9%; in assay [2], 100%; in [3] it was 93.7%; in assay [9], 89.8%; in [4], 106%; in [5], 76.9%. For the same compound, the growth in assay [6] is 111%; in assay [7], 101%; in assay [8], 96.7%.
Consider `C/C(=C\c1ccccc1)C(O)C(=O)c1nc2ccc([N+](=O)[O-])cc2[nH]c1=O` (centres undefined), for which the growth in assay [1] was 90.2%; in [2], 96.6%; in [3], 96%; in assay [9], 114%; in assay [4], 105%; in assay [5] it was 102%. In addition, the growth in [6] was 113%; in [7], 94.7%; in [8], 87.7%.
`CN(C)c1ccc(C(=N)c2ccc(N(C)C)cc2)cc1`: the growth in [2] is 31.5% and 31.2%; in assay [3], 68.1% and 65.4%; in [9], 57.8% and 34.9%; in assay [4], 31.1% and 31.6%; in [5] it was 35.2% and 46%; in [6], -9.34% (active) and 2.49% (active). Also, the growth was 16% and 40.5% in assay [7]; 0.0366% (active) and 2.94% (active) in [8].
With `Cc1cccc(Cl)c1N`, the growth in assay [1] was 120%; in assay [2] it was 96.1%; in [3], 110%; in assay [9], 117%; in assay [4], 113%; in [5], 153%. Further, the growth in assay [6] was 117%; in assay [7], 87.6%; in assay [8] it was 101%.
Take `CCN(CC)C(=S)SCCO`: the growth in [1] was 99.5%; in [2], 103%; in [3] it was 110%; in assay [4], 111%; in [5], 107%; in assay [6], 106%. Further, the growth in assay [7] is 103%; in [8], 102%.
As for `Cc1cnc(N)s1`, the growth was 92.8% in assay [2]; 89.7% in assay [4]; 103% in [5]; 105% in assay [6]; 89.4% in [7]; 101% in assay [8].
As for `COc1ccc(/C=N/Nc2nc3ccccc3s2)cc1`, the growth in assay [1] is 104%; in assay [2], 105%; in assay [3], 103%; in assay [9] it was 87.5%; in [4] it was 90%; in assay [5] it was 68.5%. Further, the growth is 86.4% in assay [6], 105% in assay [7] and 98.7% in assay [8].
On to `Nc1c(S(=O)(=O)O)cc(Br)c2c1C(=O)c1ccccc1C2=O`, for which the growth in [1] is 96.7% and 104%; in assay [2] it was 106% and 92.1%; in assay [3], 113% and 101%; in assay [4] it was 85.6% and 102%; in assay [5] it was 105% and 88.9%; in [6], 102% and 121%. The growth in [7] was 112% and 94.3%; in assay [8] it was 108% and 115%.
Take `Nc1ccc(O)c(C(=O)O)c1`: the growth was 65% and 108% in assay [1]; 99.2% and 106% and 109% in assay [2]; 121% and 102% and 91.1% in assay [3]; 84% and 105% and 108% in [9]; 105% and 106% and 119% in assay [4]; 96.8% and 111% and 105% in assay [5]. For the same compound, the growth in [6] was 100% and 101% and 115%; in assay [7], 112%; in [8] it was 103% and 111% and 93.9%.
`NNc1ncnc2cccc(Cl)c12`: the growth is 94.9% in assay [1]; 95.2% in assay [2]; 114% in [9]; 94.4% in assay [4]; 102% in assay [5]; 119% in assay [6]. Further, the growth in assay [7] is 98.4%; in assay [8], 102%.
